Source: PubChem BioAssay (Tox21)
Records with an inconclusive call do not appear. Unmarked numbers belong to inactive results. Active and inactive are the calls of the source. Calls come from the whole dose curve; as a rule, active = well fitted cell-killing curve with a large enough effect in the repeat runs; inconclusive = weak or mixed curves, or effect the other way; inactive = flat fitted curve, though single readings scatter.

Experiment: cAMP Responsive Elements (CRE) small molecule antagonists, cell-based qHTS assay: qHTS cell viability counter screen (AID 2060913); note: nearly all actives have a fitted effect of over 40% in size
Conditions: CRE-bla HEK293T viability, CellTiter-Glo luminescence, 5 h; series mostly up to 92.4 µM; viability change, negative = cytotoxic: at the top concentration
Method in brief: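 Steps: cells plated and held 18 hrs at 37 C/5% CO2; compounds and NKH477 (0.25 uM final) added; 3 hrs incubation; reporter substrate read; CellTiter-Glo added to measure cytotoxicity by luminescence.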
% is set by controls: 0 for no effect and ±100 for the full control effect.

SMILES	Potency	viability change, negative = cytotoxic
Cc1ccc2c(c1)C(=O)OC2=O	inactive	
Nc1cc(Cl)c([N+](=O)[O-])cc1O		4.8%
C=C(C)c1ccccc1		1.87%
Cc1nc(C)nc(N2C[C@@H](C)N(c3ccnc([C@@H](C)O)n3)[C@@H](C)C2)n1		3.23% [at 42.5 µM]
CC1(C)C(C=C(Cl)Cl)C1C(=O)OCc1cccc(Oc2ccccc2)c1 (stereo unspecified)	inactive	
Cc1ccc(S(N)(=O)=O)cc1	inactive	
O=C(c1ccc(O)cc1)c1ccc(Cl)cc1		-15.9%
NC(N)=Nc1nc(CSCC/C(N)=N/S(N)(=O)=O)cs1	inactive	
C=CCCCCCCC=C		1.16%
C/C=C(\C)C=O		20.9%
O=C=Nc1cccc(C(F)(F)F)c1		0.254%
CC1(C)CO[C@@H](CC(=O)O)CN1		6.45% [at 42.5 µM]
COC(=O)C(C)Oc1ccc(Oc2ncc(C(F)(F)F)cc2Cl)cc1 (stereo unspecified)	inactive	
Nc1ccccc1Nc1ccccc1		9.47%
CCOc1ccc(N)c([N+](=O)[O-])c1		-0.39%
CCCCCCCOC(C)=O		9.11%
O=C1Nc2ccccc2C1(c1ccc(O)cc1)c1ccc(O)cc1	inactive	
CCc1cc(C(N)=S)ccn1	inactive	
CC(C)(C)c1cc(C=O)cc(C(C)(C)C)c1O		3.67% [at 42.5 µM]
Clc1ccc2c(c1)C(N1CCNCC1)=Nc1ccccc1O2	inactive	
N[C@@H](CSSC[C@H](N)C(=O)O)C(=O)O		0% [at 0.349 µM]
CCCCCCCCCCCCCCCC(=O)OC(C)C	inactive	
COC(=O)C(C)(C)C		-13.5%
CC1=CC[C@@H](C(C)(C)O)CC1		5.04%
O=Cc1ccccc1S(=O)(=O)O		1.13%
CSc1nnc(C(C)(C)C)c(=O)[nH]1		-1.3%
